# Experimental data published in PubChem BioAssay AID624483 (NMMLSC, 2012).
# Out of some 360,000 compounds screened, about 11,000 (3.1%) were called active. Inconclusive results (about 2%) are left out. No stated cut-off is given here; in the data, active means fluorescence intensity above about 16000; inconclusive means no clear call, values can overlap the other calls; inactive means below that. The list comes from a sample in which actives are over-represented; it also holds similar structures and randomly drawn compounds.
# Test: compound fluorescence in toxin protease inhibitor counterscreen, primary screen, artefact control for toxin protease inhibitor project, biochemical, multiplex microsphere, HTS (AID 624483)
# Settings: compound autofluorescence counterscreen, microsphere flow cytometry; active compounds read high
row,Structure (SMILES),fluorescence intensity
1,Cc1ccc(C(=O)CSc2nc3ccccc3c(=O)n2N)o1,19100 (active)
2,CCSc1ccccc1C(=O)NCc1ccc(OC)cc1,24300 (active)
3,CCN(CC)c1ncnc2c1ncn2[C@H]1CN(Cc2cccs2)C[C@@H](CO)O1,3720 (inactive)
4,CC(C)COP(=O)(c1ccc(N(C)C)cc1)C(Nc1ccccc1)c1cccnc1 (centres undefined),2300 (inactive)
5,COC(=O)c1sc(NC(=O)c2csc3c2CCCC3)nc1C,19100 (active)
6,COc1ccc(CN2CN(C(C)C)CSC2=S)cc1,24500 (active)
7,Cc1cc(=O)oc2c3c(cc(OCC(=O)NCC(O)c4ccccc4)c12)OC(C)(C)CC3 (centres undefined),5100 (inactive)
8,O=S(=O)(NCc1ccccn1)c1ccc(Br)s1,18000 (active)
9,CCC(CC)C(=O)N1CCN(c2cccc(C)c2C)CC1,2200 (inactive)
10,O=C(Nc1sc2c(c1-c1nc3ccccc3[nH]1)CCCC2)C1CC1,3170 (inactive)
11,CCOc1ccc(C(=O)NC2CCN(CC(=O)NCc3cccs3)CC2)cc1,4320 (inactive)
12,O=C(CP(=O)(c1ccccc1)c1ccccc1)N1CCOCC1,4810 (inactive)
13,COC(=O)c1sccc1NC(=O)c1ccc(Cl)cc1,2980 (inactive)
14,COc1cccc(CN2CCC(C(=O)NC(c3ccc4c(c3)OCO4)c3ccccn3)CC2)c1 (centres undefined),3800 (inactive)
15,COc1ccc(N(CC(=O)N2CCCCCC2)S(=O)(=O)c2ccccc2)cc1,5240 (inactive)
16,N=c1c2c3c(sc2ncn1N)CCCCC3,19400 (active)
17,CCOC(=O)C1CCN(c2ncnc3c2c(-c2ccccc2)cn3-c2ccc(C)cc2)CC1,3930 (inactive)
18,Cc1nc(N)[nH]c(=O)c1Oc1cccc(C(F)(F)F)c1,6010 (inactive)
19,CCn1c(CNc2ccc(OC)cc2)nnc1SCC(=O)c1ccc(OC)cc1,3090 (inactive)
20,Cc1ccc(-c2nc(COC(=O)c3c(C)noc3C)cs2)cc1,9900 (inactive)

row,Structure (SMILES),fluorescence intensity
1,CC1(C)CC(=O)C=C(NC2CC(C)(C)NC(C)(C)C2)C1,11500 (inactive)
2,O=C1CC2(CC(c3ccc(Cl)cc3)=NO2)C(=O)N1c1ccccc1 (centres undefined),5420 (inactive)
3,CCCCc1c(-c2ccc(Cl)cc2)ncn1CCc1ccccc1OC,6340 (inactive)
4,CS(=O)(=O)c1ccc2c(c1)SC1=NC(=O)/C(=C/c3ccco3)C(=N)N12,20000 (active)
5,COc1ccc(S(=O)(=O)N2CCC(C(=O)NCc3ccco3)CC2)cc1C,3590 (inactive)
6,O=C(CN1C(=O)NC2(CCCCCC2)C1=O)Nc1ccc([N+](=O)[O-])cc1,3160 (inactive)
7,O=C(N1CCCC1)C12CC3CC(C1)CC(C(=O)N1CCCC1)(C3)C2,2410 (inactive)
8,CC(C)CCn1cnc2c1c(=O)n(CC(=O)NC(N)=O)c(=O)n2Cc1ccccc1,3800 (inactive)
9,COc1ccc(C(=O)NC(=S)Nc2ccccc2N2CCN(S(C)(=O)=O)CC2)cc1OC,22100 (active)
10,COc1cccc(-c2cc(NC(C)=O)c3ncc(-c4cccc(C(C)=O)c4)n3c2)c1,3560 (inactive)
11,COC(=O)c1ccc(CSc2nncn2C)cc1,11000 (inactive)
12,CC(=O)Nc1c2c(nn1-c1cccc(C)c1)CSC2,5830 (inactive)
13,O=C(c1cccs1)N1CCCC(c2nc(-c3ccc(F)cc3)no2)C1 (centres undefined),11100 (inactive)
14,COc1ccc(N(CCC#N)S(=O)(=O)c2ccc(Cl)cc2)cc1,19700 (active)
15,CC(C)c1cc(C(N)=O)c(NC(=O)c2cccc(COc3ccc(Br)cc3)c2)s1,22100 (active)
16,CC1(C(=O)NS(=O)(=O)c2cccc(OC(F)F)c2)CCN1C(=O)COc1ccc(Cl)cc1 (centres undefined),2870 (inactive)
17,O=C(NC1(C(F)(F)F)NC(=O)N(Cc2cccnc2)C1=O)c1ccccc1Cl (centres undefined),21200 (active)
18,COc1cc(C2NC(=O)NC(c3ccccc3)=C2C(C)=O)c(Br)cc1OCC(N)=O (centres undefined),3130 (inactive)
19,CN(C1CCS(=O)(=O)C1)S(=O)(=O)c1ccc2ccccc2c1 (centres undefined),5860 (inactive)
20,COc1cc(C(=O)NCc2ccc3c(c2)cc(C)n3C)cc(OC)c1OC,3720 (inactive)

row,Structure (SMILES),fluorescence intensity
1,CC(=O)Nc1nc(C)c(Cc2ccccc2)c(=O)[nH]1,2420 (inactive)
2,O=C(COC(=O)Cc1ccc(Br)cc1)Nc1ccc(N2CCOCC2)cc1,8590 (inactive)
3,COC(=O)[C@]1(Cc2ccccc2)N[C@H](CN(C)S(=O)(=O)c2ccc(F)cc2)[C@@H]2C(=O)N(Cc3ccccc3)C(=O)[C@@H]21,2850 (inactive)
4,CCOC(=O)C1=C(C)NC(C)=C(C(=O)OCC)C1C1=COCCO1,5040 (inactive)
5,CC1(C(=O)NCc2ccco2)Cc2c(-c3ccc4c(c3)OCO4)ccnc2O1 (centres undefined),4110 (inactive)
6,Cc1ccc(NC(=O)c2oc(=O)c3ccccc3c2-c2ccccc2)c(C)c1,2070 (inactive)
7,Cc1cccc(NC(=O)c2ccc3nsnc3c2)c1C,2560 (inactive)
8,O=S(=O)(N1CCOCC1)N1CCN(c2ccccc2F)CC1,6290 (inactive)
9,COc1ccc(OCCCC(=O)OC(C)C(=O)Nc2ccccc2[N+](=O)[O-])cc1 (centres undefined),3940 (inactive)
10,CCOC(=O)C1CCCN(C(=O)c2ccc(C)c(F)c2)CC1 (centres undefined),3730 (inactive)
11,O=c1[nH]c(CN2CCOCC2)nc2scc(-c3ccccc3)c12,4340 (inactive)
12,CC(C)Oc1ccc(CN2CCC2(C)C(=O)NCc2ccc(C(F)(F)F)cc2)cc1 (centres undefined),4110 (inactive)
13,COc1ccc(C(N)c2csc(NC(=O)Nc3cccc(C(F)(F)F)c3)n2)cc1 (centres undefined),3490 (inactive)
14,CC12c3ccccc3C(c3ccccc31)C1C(=O)N(Cc3cccnc3)C(=O)C12 (centres undefined),10400 (inactive)
15,OC[C@@H]1CN(Cc2ccc(Cl)cc2)C[C@H](n2cnc3c(NCc4ccncc4)ncnc32)O1,3720 (inactive)
16,O=C(Nc1ccc(Cl)cc1)c1csc([C@@H]2O[C@H](CO)[C@H](O)[C@H](O)[C@H]2O)n1,3610 (inactive)
17,COc1ccc(C(=O)N2CCCN(C)CC2)c(OC)c1,4060 (inactive)
18,CCOC(=O)c1sc(NC(=O)CSc2nc(C)cc(C(F)(F)F)n2)c(C#N)c1C,20700 (active)
19,CCCC(=O)N1CCC1(C)C(=O)NCc1ccc(SC)cc1 (centres undefined),4000 (inactive)
